Common to all, as to assay: MAPPIT interaction score (arbitrary units); higher = stronger binary interaction signal, active = hit call of the paper
One assay has as its target CG17991. As to conditions: MAPPIT configuration: N-C.
The target in the next assay is sina. The note with it: MAPPIT configuration: N-N; pair source set: screen_2.
A further assay has as its target park. The note with it: MAPPIT configuration: N-C; pair source set: screen_4.
The target in the next assay is CG17162. As to conditions: MAPPIT configuration: N-C.
A further assay addresses CG17598. As to conditions: MAPPIT configuration: N-N; pair source set: Lit-BM-16.
The target of another assay is CG15576. As to conditions: MAPPIT configuration: N-N; pair source set: Curagen_low_conf.
The next assay has as its target CG1789. The note with it: MAPPIT configuration: N-N; pair source set: Finley_Y2H.
The target in a further assay is Mnt. As to conditions: pair source set: Lit-BM-16.
The next assay has as its target CG15728. The note with it: MAPPIT configuration: N-C; pair source set: screen_3.
In a further assay the target is CG17776. As to conditions: MAPPIT configuration: N-N; pair source set: Lit-BS-16.
The target in the next assay is CG16904. As to conditions: MAPPIT configuration: N-N; pair source set: Curagen_low_conf.
The target in the next assay is CG2865. As to conditions: MAPPIT configuration: N-N; pair source set: Curagen_low_conf.
The target of a further assay is Cul3. The note with it: pair source set: Lit-BM-16.
The target in another assay is puc. The note with it: pair source set: Lit-BM-16.
The target in another assay is spir. The note with it: MAPPIT configuration: N-N; pair source set: Curagen_low_conf.

Unmarked numbers belong to inactive results.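 How the source made its calls: active = MAPPIT score above the 99th percentile of random reference set scores in the same batch; inactive = at or below it.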
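Further: HEK293T cells with Epo stimulation, STAT-responsive firefly luciferase reporter, fold induction versus unstimulated cells divided by the larger fold induction of two negative controls lacking either bait or prey.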

B1: ben (protein)
chain: MSSLPRRIIKETQRLMQEPVPGINAIPDENNARYFHVIVTGPNDSPFEGGVFKLELFLPEDYPMSAPKVRFITKIYHPNIDRLGRICLDVLKDKWSPALQIRTILLSIQALLSAPNPDDPLANDVAELWKVNEAEAIRNAREWTQKYAVED
Turning to B1, the MAPPIT interaction score is 0.127 in the assay with CG17991 (pair source set: screen_3) and 0.428 in the assay with sina.

B2: CG5532 (protein)
chain: MPVDWFGYVYAATVAAGGIMGYAKAGSIPSLGAGLAFGALLGYGAHLNSQDTPRPLLQLGTSLFLAGLMGARWNRSGKLMPAGMVCMLSVAALVKNLATYNRYLMPAGTKAP
Turning to B2, the MAPPIT interaction score with CG17991 (pair source set: screen_4) is 0.124; with park, 0.413.

B3: p38c (protein)
chain: MPEFVRVAINESLWEFPDIYEFVRFLGGGSFGQVAKVRLRGTENYFAMKRLMRPFEREEDAKGTYREIRLLKHMNHRNVISLLNVFHPPAHNMMEFQQVYLVTHLMDADLHRYSRSKRMSDQEIRIILYQILRGLKYIHSAGVVHRDLKPCNIAVNGNSEVRILDFGLSRMCADKMTDHVGTMWYLAPEIIFLRGQYTKAIDVWSVGCILAELITDRVLFRGENYVSQIRCLINIMGTPTREFITGISMERSRNYLEGYPLRQRCDFHHLFMGYDVQAIDLMEKMLEMVPEKRITAAEAMLHPYLRDLIEPHHHAEDTAPVYDQNFENMVLPVKCWKELVSHEIRNFRPDQLDLHF
For the molecule B3, in the assay with CG17162 (pair source set: screen_3), the MAPPIT interaction score was 0.769.

B4: Rab2 (protein)
chain: MSYAYLFKYIIIGDTGVGKSCLLLQFTDKRFQPVHDLTIGVEFGARMITIDGKQIKLQIWDTAGQEAFRSITRSYYRGAAGALLVYDITRRETFNHLTTWLEDARQHSNSNMVIMLIGNKSDLDSRREVKKEEGEAFAREHGLVFMETSARTAANVEEAFINTAKEIYEKIQEGVFDINNEANGIKIGQQHSPTNPSLPGAGGAAGAANSGCC
With B4, the MAPPIT interaction score in the assay with CG17598 is 1.18.

B5: Nedd8 (protein)
chain: MLIKVKTLTGKEIEIDIEPTDKVDRIKERVEEKEGIPPQQQRLIFSGKQMNDDKTAADYKVQGGSVLHLVLALRGGDSILTPCV
Turning to B5, in the assay with CG15576, the MAPPIT interaction score was 1.7.

B6: Max (protein)
chain: MSMSDDDRDIDIESDEDGDSDTGLGSSRHTNTANFTQAEKRAHHNALERRRRDHIKESFTNLREAVPTLKGEKASRAQILKKTTECIQTMRRKISENQKDIEEIKRQNNIIAKQIQALESSNGDQFSEFLSDEEVGSEEADDEDLDQDFSRRNKKMKTFHA
On to B6, for which the MAPPIT interaction score in the assay with CG1789 was 0.0947; with Mnt (MAPPIT configuration: N-C), 4.14 (active); with Mnt (MAPPIT configuration: N-N), 5.94 (active).

B7: REPTOR-BP (protein)
chain: MADMEIQSNKMSITEETQVQTRKECGKRGRKPGRKTSTEKLDMKAKLERSRQSARECRARKKLRYQYLEELVADREKAVVALRTELERLIQWNNQLSESNTPTNNDQLLQELGILKQE
Regarding B7, the values for the MAPPIT interaction score with CG15728 and in the assay with CG17776 were 1.49 and -0.21, respectively.

B8: TrxT (protein)
chain: MVYPVRNKDDLDQQLILAEDKLVVIDFYADWCGPCKIIAPKLDELAHEYSDRVVVLKVNVDENEDITVEYNVNSMPTFVFIKGGNVLELFVGCNSDKLAKLMEKHAGVYTDEAADVKAVHIDGECIVDLTAESSESDNDNNNVNEVSAHDENAVLEH
As to B8, the MAPPIT interaction score in the assay with CG17162 (pair source set: screen_4) was 1.51.

B9: rdx (protein)
chain: MFEPYVKIKKKRSVNEIYENENLEQQQHHLQQQQQQPATSDNCCCENGEPQNAPEVATATVAATSVAATSAAATVATGAAASSSSSGNCSRLQQLISTPPVLLRRSSLQQQQHQQQQHHPHTPAATATPPQQQQQQQAAPSVLQQHLGHLNYESGATAAAAATAAAAAATVATSRSGSATLAQHLATPSNILQAAFGSSNLQHILTRSAPSPSSSAISSNNCSSACAGNTHYNGGNSNSGSSSSNSNHHSNSIIASRLFGAASSSSSSSSSSASASSSSVAASSSSSSHHLHSHHSALTNSITNRINQSIRRHLNQQQHHHPLSASSSSASASPSASTSSSSSYQQSSVQQQHYNCAHPAQQQQHHHHHHSSSSSSSSSSSSSHHHHNSSSSSNSNNQQQPQQSPLCLVLLVKCPNSKEFCNAAANFCDKRLPVNECQASQTARVTSNLHASSSTMAVSRVPSPPLPEVNTPVAENWCYTQVKVVKFSYMWTINNFSFCREEMGEVLKSSTFSAGANDKLKWCLRVNPKGLDEESKDYLSLYLLLVSCNKSEVRAKFKFSILNAKREETKAMESQRAYRFVQGKDWGFKKFIRRDFLLDEANGLLPEDKLTIFCEVSVVADSVNISGQSNIVQFKVPECKLSEDLGNLFDNEKFSDVTLSVGGREFQAHKAILAARSDVFAAMFEHEMEERKLNRVAITDVDHEVLKEMLRFIYTGKAPNLEKMADDLLAAADKYALEKLKVMCEEALCVNLSVETAAETLILADLHSADQLKAQTIDFINTHATDVMETSGWQNMITTHSHLIAEAFRALATQQIPPIGPPRKRVKMS
B9: the MAPPIT interaction score with CG16904 is -0.125; with CG2865, -0.131; in the assay with Cul3 (MAPPIT configuration: N-C) it was 1.12; with Cul3 (MAPPIT configuration: N-N), 0.911; in the assay with puc (MAPPIT configuration: N-C), 0.404; with puc (MAPPIT configuration: N-N) it was 0.467. Moreover, the MAPPIT interaction score in the assay with spir is 0.125.

Values taken from the supplement of paper PMC10105736.
